PubChem BioAssay (EPA / NIEHS)
Active and inactive are the calls of the source. How the source made its calls: active means hit-call score of the fitted dose curve at least 0.9, where 1 is the maximum; inactive means score below 0.9.

read-out: Transforming growth factor beta 1 (TGFb1), TGFB1 (gene 7040); assay: BSK_KF3CT_TGFb1: BioMAP Diversity Plus: KF3CT Assay for Transforming growth factor beta 1 (TGFb1) Biomarker Activity (AID 2283072); details: primary human keratinocytes with fibroblasts; actives raise or lower the signal
Description: BSK_KF3CT is a cell-based, multiplexed-readout assay that uses keratinocytes and foreskin fibroblasts, a human skin primary cell co-culture, with measurements taken at 24 hours after chemical dosing in a 96-well plate.BSK_KF3CT_TGFb1 is an assay component measured in the BSK_KF3CT assay. It measures TGF-b1 antibody related to regulation of gene expression using ELISA technology.Data from the assay component BSK_KF3CT_TGFb1 was analyzed into 1 assay endpoint. This assay endpoint, BSK_KF3CT_TGFb1, was analyzed with bidirectional fitting relative to DMSO as the negative control and baseline of activity. Using a type of binding reporter, gain or loss-of-signal activity can be used to understand changes in the signaling as they relate to the gene TGFB1. Furthermore, this assay endpoint can be referred to as a primary readout, because this assay has produced multiple assay endpoints where this one serves a signaling function. To generalize the intended target to other relatable targets, this assay endpoint is annotated to the growth factor intended target family, where the subfamily is transforming growth factor beta.
The levels of cell surface (or secreted, indicated by the prefix "s") biomarker endpoints were measured by ELISA. Overt cytotoxicity to cells in confluent adherent cultures (all systems other than the BT system) was assessed by measuring total protein levels using sulforhodamine B (SRB) staining in parallel cultures at the time of biomarker measurements, indicated as SRB endpoints. For proliferation assays for adherent cell types, individual cell types are cultured at sub-confluence and relative cell numbers quantified by SRB staining at time points optimized for each system (48 h: 3C and CASM3C systems; 72 h: BT and HDF3CGF systems; 96 h: SAg system). SRB was performed by staining cells with 0.1% SRB after fixation with 10% TCA and reading wells at 560 nm.Viability and proliferation of PBMC (T cells) was quantified by Alamar Blue reduction for the SAg and BT systems. For PBMC viability (referred to as PBMC Cytotoxicity within the assay endpoint names), cells were plated (75,000/well in a 96-well plate) and then chemical samples added for 1 h before addition of activators, SEB and TSST-1 (20 ng/mL final concentration each). Cells were incubated for 90 h. Then, Alamar Blue (20 uL/well) (Invitrogen, Cat DAL1100) was added for 6 h, and the plates were read with a fluorescence microplate reader at 546/580 nm (excitation/emission). For PBMC proliferation, cells were plated and activated as above but incubated for only 16 h prior to addition of Alamar Blue. Plates were read after 6 h.

SMILES	outcome	AC50
Cc1ccc(O)c(-n2nc3ccccc3n2)c1	inactive	
C[C@]12CC[C@H]3C(=CCc4cc(O)ccc43)[C@@H]1CCC2=O	inactive	
O=C1c2c(O)ccc(Nc3ccc(CCO)cc3)c2C(=O)c2c([N+](=O)[O-])ccc(O)c21	inactive	
Cc1cc(O)c(C(C)(C)C)cc1C(C)(C)C		3.85 µM (active)
CCOC(C=C(C)CCC=C(C)C)OCC		3.97 µM (active)
CCN(CC)c1ccc(C=O)cc1	inactive	
Brc1nc2ccccc2s1	inactive	
Nc1cc([N+](=O)[O-])cc(Cl)c1O	inactive	
CCN(CC)c1ccc(N=Nc2ccccc2)cc1	inactive	
Cc1ccc(S(=O)(=O)C(I)I)cc1	inactive	
CC(C)CCCC(C)CCO (stereo unspecified)		30.1 µM (active)
CC1=CC2C3C=CC(C3)C2C1C (stereo unspecified)	inactive	
CC(C)(C)c1cc(CCC(=O)NCCCCCCNC(=O)CCc2cc(C(C)(C)C)c(O)c(C(C)(C)C)c2)cc(C(C)(C)C)c1O	inactive	
CCN(CC)c1ccc2c(c1)Oc1cc(N(CC)CC)ccc1C21OC(=O)c2ccccc21	inactive	
O=C(c1ccccc1)c1ccc(O)cc1O	inactive	
O=C=Nc1cccc2c(N=C=O)cccc12	inactive	
CCN(CC)c1ccc(C=O)c(O)c1	inactive	
Cc1cc(C)c(O)c(C(C)(C)C)c1		30.8 µM (active)
Cc1cnccn1	inactive	
O=C=NCc1cccc(CN=C=O)c1	inactive	
O=C1C=CC(=O)N1c1ccc(Cc2ccc(N3C(=O)C=CC3=O)cc2)cc1		3.46 µM (active)
